Screening data (PubChem BioAssay)
GALR2 ag: GALR2 (human) receptor agonism; AID 803; activation, % (test concentration not listed); GALR2-expressing cells, agonist activation read-out; O43603; 140,000 compounds, 0.48% hits; in the data active = activation above about 5%, passing the limit was not always enough;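 also: 0% = vehicle buffer wells and 100% = reference agonist at full effect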
MRP1 act: activates MRP-1; H69AR cells + doxorubicin, viability rescue, CellTiter-Glo; AID 799; 140,000 compounds, 0.61% hits; viability increase, % at 10 µM;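 active = viability gain under doxorubicin at or above a set limit, the compound median plus 3 SD, cut at about 4.7% in these data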;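 also: MRP-1 overexpressing cells given doxorubicin 25 µM after compound pretreatment; 18-22 h compound pretreatment then 72 h with doxorubicin before readout; 0% = doxorubicin-only wells and 100% = vehicle-treated cells without doxorubicin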
GALR2 antag: GALR2 (human) receptor antagonism; AID 828; inhibition, % at 4 µM; GALR2-expressing cells, antagonist mode; 140,000 compounds, 0.39% hits; in the data active = inhibition above about 27%;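 also: cells stimulated with galanin 1-16 at roughly its EC80; 0% = agonist challenge control and 100% = basal control without agonist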
S1P2 blocker: antagonists of human S1P2 receptor; AID 736; cell-based S1P2 antagonist assay, inhibition at 5 uM; inhibition, % at 5 µM; O95136; 97,000 compounds, 0.21% hits; in the data active = inhibition above about 45%;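 also: CRE beta-lactamase reporter cells expressing human S1P2 stimulated with S1P; 0% = agonist at EC80 alone and 100% = agonist plus reference antagonist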
Target sequence (O95136 whole entry, looked up): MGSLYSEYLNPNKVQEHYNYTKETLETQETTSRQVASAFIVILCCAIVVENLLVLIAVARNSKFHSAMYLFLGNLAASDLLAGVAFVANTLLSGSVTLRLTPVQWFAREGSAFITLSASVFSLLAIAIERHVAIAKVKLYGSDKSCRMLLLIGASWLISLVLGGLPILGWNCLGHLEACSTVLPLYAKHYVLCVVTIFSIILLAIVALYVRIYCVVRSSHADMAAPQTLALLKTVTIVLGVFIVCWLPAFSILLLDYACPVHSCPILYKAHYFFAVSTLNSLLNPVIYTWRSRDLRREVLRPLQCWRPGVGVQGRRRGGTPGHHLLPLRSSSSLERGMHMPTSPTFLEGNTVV
S1P2 ag: agonists of human S1P2 receptor; O95136; activation, % at 4.5 µM; AID 729; S1P2-expressing cell line, agonist reporter read-out; 97,000 compounds, 0.46% hits; in the data active = activation above about 16%;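 also: 0% = vehicle low control and 100% = maximal reference agonist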
MRP resist rev: reverses drug resistance mediated by MRP | H69AR cells + 2 uM doxorubicin, CellTiter-Glo, 72 h | differential viability (reversal), % at 10 µM | 85,000 compounds, 0.04% hits | AID 602;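 active = viability drop by adding the cancer drug above about 55%, with treated viability meeting a 40% cutoff, limit read from the data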;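 also: viability without doxorubicin minus viability with 2 µM doxorubicin for each compound; larger differential means the compound sensitizes cells more to doxorubicin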
* hit, by the source's call; · = not tested or not shown. In the library only some 1.8% were active in any assay of this set; here they are far more common.

SMILES	GALR2 ag	MRP1 act	GALR2 antag	S1P2 blocker	S1P2 ag	MRP resist rev
COc1cc2c(cc1OC)C1=C(C#N)CCC(=NC(=O)c3ccc(Cl)cc3)N1CC2	1	-4	-15	-14	55*	·
C/C(=N\NC(=O)c1ccccc1C)c1cccc([N+](=O)[O-])c1	-1	0	-5	-5	0	·
CCCOc1ccc(C(=O)Nc2ccc(N3CCN(C(C)=O)CC3)cc2)cc1	-1	6.0*	-20	-9	-1	·
COC1(OC)C(=N/O)/C(=N\O)CCC1O (stereo not given)	0	11*	4	11	-5	13
Cc1nnc(Sc2nc3c(c(=O)[nH]c(=O)n3C)n2CCCc2ccccc2)s1	-3	0	-5	-31	27*	7
CCN(C(=O)CN1CCOCC1)C1(C)C(=O)c2ccccc2C1=O	-2	1	3	·	·	·
CCC(C)(C)NC(=O)C(OC(=O)c1cc2sccc2n1C)c1ccc(OC)cc1 (stereo not given)	0	0	-5	-12	-11	3
CC1(C)COC(c2ccc(F)c([N+](=O)[O-])c2)=N1	-1	-6	4	·	·	·
CCOC(=O)c1c(NC(=O)CSc2n[nH]c(-c3ccco3)n2)sc(C)c1C	-2	-1	-6	-12	23*	-6
O=C1N/C(=N\N=C\c2cccnc2)SC1Cc1ccc(SC(F)F)cc1 (stereo not given)	-1	2	11	-16	31*	·
O=C(Cn1cnc2c(nnn2Cc2ccc(F)cc2)c1=O)NCc1ccco1	-1	-3	6	-15	33*	0
Oc1c(C=Nc2cccc3cccnc23)sc2ccccc12	-1	-6	18	-2	-3	-6
CC(=O)N1CCN=C1SCc1ccccc1F	-2	5.1*	7	·	·	15
O=S1(=O)C=C(Sc2nc3ccccc3s2)c2ccccc21	0	-6	74*	·	·	-4
CC(C)c1ccc(NC(=O)C2CCCN(S(=O)(=O)c3cnc[nH]3)C2)cc1 (stereo not given)	-1	1	-11	17	-1	8
Cn1c(=O)oc2cc(S(=O)(=O)NCC3CCCO3)ccc21 (stereo not given)	1	·	14	6	20*	0
CCOC(=O)c1c(C)[nH]c(C)c1C(=O)COC(=O)c1ccc(Cl)c(S(=O)(=O)NCc2ccccc2)c1	-1	-5	6	-51	-4	·
Cc1oc(-c2ccccc2F)nc1CS(=O)(=O)CC(=O)NCCN(C)C1CCCCC1	-4	-4	9	12	-4	10
CCOC(=O)c1sc(Nc2nc3cc4c(cc3s2)OCO4)cc1C	-1	4.7*	-3	·	·	·
O=C(Nc1cccnc1)/C(N=Nc1cccnc1)=C(\O)c1ccccc1	2	-3	-2	·	·	·
O=C(CCN1C(=O)COc2ccccc21)NCc1cccs1	-2	-1	1	7	-6	7
Cc1ccc(C)c(C(=O)Cn2ncc(Cl)c(Cl)c2=O)c1	-2	-6	20	20	-9	1
CCN(CC)c1ccc(C(=O)OCC(=O)NCC2CCCO2)cc1 (stereo not given)	-1	-2	-6	-22	-3	·
CCN(CC)S(=O)(=O)c1ccc(Cl)c(NC(=O)COc2ccccc2[N+](=O)[O-])c1	0	-4	12	·	·	·
COc1ccccc1C1C(C(=O)c2sc(C)nc2C)=C(O)C(=O)N1CCN1CCOCC1 (stereo not given)	-1	7.6*	7	·	·	·
SMILES	GALR2 ag	MRP1 act	GALR2 antag	S1P2 blocker	S1P2 ag	MRP resist rev
CCCc1cc(-c2nc(-c3ccc(Cl)cc3)cs2)ccn1	-2	3	5	-31	-12	·
Cc1ccc(NC(=O)CSc2nc(O)cc(=O)n2C)cc1	-3	8.5*	4	-7	-5	-9
O=C1c2ccccc2C(=O)c2c1cccc2N1CCOCC1	0	-4	-14	-22	22*	·
CCn1c(CNC(=O)COc2ccc(C(C)C)cc2)nnc1SCC(=O)Nc1ccccc1F	-2	0	-9	-6	-1	·
COc1cc2c(cc1OC)-c1cc(NC3CCCCCCC3)nc(=O)n1CC2	1	-2	-15	-6	50*	·
O=[N+]([O-])c1cccc(/C=N\N2CCN(Cc3ccccc3Cl)CC2)c1	-2	4.8*	0	-3	-5	13
N#Cc1c(-c2ccccc2)[nH]c(=S)[nH]c1=O	-3	4.7*	2	-13	-4	23
NC(=S)c1cc2ccc(O)cc2oc1=O	14*	-2	-1	-52	38*	·
Cc1cc2c(c(=O)n1Cc1cccnc1)C(c1ccccc1)C(C#N)=C(N)O2 (stereo not given)	-2	-2	-7	13	-2	-7
